Screens: PubChem BioAssay, National Center for Advancing Translational Sciences (NCATS)
Compounds with a hit are over-represented: about 12% of the library has one in this group of screens.
HP1b binding inh – HTS for Inhibitors of HP1-beta Chromodomain Interactions with Methylated Histone Tails; AID 540317, 2011; AlphaScreen HP1-beta / biotin-H3K9me3 peptide binding; Chromobox protein homolog 1 (Homo sapiens), P83916; actives 0.56% (n = 390,000); Potency, µM (highest dose often 114 µM), hits mostly inhibitors; note: nearly all actives have a fitted effect of over 70% in size
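AlphaScreen: HP1-beta (50 nM) preformed 30 min with biotin-H3(1-18)K9me3 peptide (50 nM) in PBS pH 7.4, 0.01% Tween-20. Compound added for 30 min at RT, then streptavidin donor/nickel chelate acceptor beads (10 ug/mL) for 30 min.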
G9a inh – qHTS Assay for Inhibitors of Histone Lysine Methyltransferase G9a. G9a H3K9 monomethylation, AlphaScreen, 2 h. Potency, µM (series often up to 102 µM), most hits filed as inhibitors. AID 504332, 2011. actives 8.8% (n = 350,000); note: nearly all actives have a fitted effect of over 75% in size
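Compounds were preincubated with 20 nM G9a for 15 min, after which biotinylated H3K9 peptide (500 nM) and SAM (20 uM) started a 2 h room-temperature reaction. Monomethylated product was quantified by antibody-based AlphaScreen chemiluminescence.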
BAZ2B inh – qHTS Assay for Inhibitors of BAZ2B. Potency, µM (top dose mostly 114 µM), usual class: inhibitors. AlphaScreen BAZ2B-H3K14Ac peptide displacement. Bromodomain adjacent to zinc finger domain protein 2B (Homo sapiens), Q9UIF8. AID 504333, 2011. actives 4.4% (n = 360,000); note: nearly all actives have a fitted effect of over 60% in size
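Protein-peptide AlphaScreen: BAZ2B 50 nM, b-H3K14Ac 50 nM, 1x PBS pH 7.4 + 0.01% Tween-20. Preincubation 30 min RT; cpd 30 min RT (top 110 uM); beads 20 min RT, light-protected.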
Sfp PPTase inh – qHTS Assay for Inhibitors of Bacillus subtilis Sfp phosphopantetheinyl transferase (PPTase); Biochemical Sfp PPTase activity, qHTS; AID 1490, 2009; Potency, µM, usual class: inhibitors; actives 3.5% (n = 310,000);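 note: the enzyme is Sfp with the accession as filed and its product quenches rhodamine fluorescence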
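Buffer: 50 mM Hepes-Na pH 7.6, 10 mM MgCl2, 0.01% Nonidet P-40, 0.01% BSA. Enzyme 15 nM, pre-exposed to compound 15 min; substrates then added and fluorescence change tracked over 30 min.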
JMJD2A Tudor inh – qHTS Assay for Inhibitors of JMJD2A-Tudor Domain; Lysine-specific demethylase 4A (Homo sapiens), O75164; AlphaScreen JMJD2A-Tudor / H3K4me3 peptide binding; Potency, µM (titrated, usually from 114 µM), hits mostly inhibitors; actives 4.4% (n = 390,000); AID 504339, 2011; note: nearly all actives have a fitted effect of over 50% in size
L3MBTL1 inh – qHTS Assay for the Inhibitors of L3MBTL1; AlphaScreen L3MBTL1–H3K9me1 peptide binding; AID 485360, 2010; Potency, µM (doses to about 57.1 µM), most hits filed as inhibitors; Lethal(3)malignant brain tumor-like protein 1 (Homo sapiens), Q9Y468; actives 0.66% (n = 230,000); note: nearly all actives have a fitted effect of over 60% in size
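L3MBTL1 (50 nM) pre-complexed 30 min with biotinylated H3(1-15)K9me1 peptide (75 nM), then compounds added for 30 min at room temperature; AlphaScreen streptavidin donor/nickel chelate acceptor beads (10 ug/mL final) read after 30 min dark incubation.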
Hits are given with their value; – = inactive; ? = inconclusive; · = no result shown; ! = not active in a repeat; [ ] = dose if it differs, or a comment. Calls come from the whole dose curve; as a rule, active = well fitted curve in the direction sought with a large enough effect; inconclusive = small, poorly fitted or top-dose-only effect, or another doubt; inactive = no such curve, though single readings can be large; an effect the other way counts as inactive or inconclusive.

SMILES	HP1b binding inh	G9a inh	BAZ2B inh	Sfp PPTase inh	JMJD2A Tudor inh	L3MBTL1 inh
Cc1ccc(C(=O)COC(=O)c2cccc(NC(=O)c3ccc(Br)cc3)c2)cc1	–	?	–	·	–	·
CCC(=NCc1cc(OC)cc(OC)c1)c1c(O)n(C)c(=O)n(C)c1=O	–	–	–	50µM	–	·
C=C(CC1(CNP(=O)(c2ccccc2)c2ccccc2)CC1)c1ccccc1	·	·	·	–	·	·
COc1ccc(Cn2c(O)c(C=NCCCn3ccnc3)c(=O)[nH]c2=O)cc1	–	–	–	–	–	–
O[C@H]1CCCC[C@H]1N1CCC(c2ccccc2)CC1	·	–[21.5 µM]	·	–	·	·
COC(=O)C1=Nc2ccccc2/C1=C\c1c(O)n(-c2ccc(Br)cc2)c(=O)[nH]c1=O	–	16µM	56µM	45µM	?	–
CCN(CC)c1ccc(/C=C/[N+](=O)[O-])cc1	–	45µM	·	?	?	–
O=C(N/N=C/c1c(O)n(Cc2ccccc2)c(=O)[nH]c1=O)c1ccccc1O	–	?	?	–	?	–
OC[C@@H](O)[C@H]1O[C@@H]2OC(C(Cl)(Cl)Cl)O[C@H]2[C@H]1O (some centres undefined)	·	–[12.7 µM]	·	–	·	·
CCCCCCCCCCCCOCCOCCOCCOCCOCCOCCOCCOCCOCCO	·	–[12.7 µM]	·	70.8µM	·	·
C=C(C)Cn1c(-c2cccc([N+](=O)[O-])c2)n[nH]c1=S	–	13µM	–	–	8.9µM	·
O=C1NC(=O)N(Cc2ccccc2)C(=O)/C1=C/c1cnn(-c2ccccc2)c1	·	5.6µM	?	–	·	·
Cc1cc(/C=C2/C(=O)NC(=O)N(c3ccc(Br)cc3)C2=O)c(C)n1C	–	–	–	–	–	–
O=c1[nH]c(=O)n(Cc2ccccc2)c(O)c1/C=N/NCCO	–	50µM	50µM	–	56µM	–
COc1cc(C(=O)NCCSc2c(-c3ccccc3)[nH]c3ccccc23)cc(OC)c1OC	–	–	–	·	?	·
C=C1[C@@H](O)C2C=CC[C@H](C)C(=O)[C@@](C)(O)C=C[C@@H](OC(C)=O)[C@@]23C(=O)N[C@H](Cc2ccccc2)[C@@H]3[C@@H]1C (some centres undefined)	·	·	·	–	·	·
CCN(CC)C(=O)c1c(C)[nH]c(=S)c(C#N)c1-c1ccco1	–	3.2µM	–	1µM	7.9µM	·
COc1cc(C)c(CNCCc2c[nH]c3ccccc23)cc1C	?	?	40µM	–	22µM	·
CN(C)C1CSSSC1	·	·	·	–	·	·
O=c1[nH]c(=S)[nH]c(O)c1N=Nc1ccc(SC(F)F)cc1	–	44.7µM	–	–	–	–
COCCN(C(=O)CCl)c1c(C)cccc1C	·	·	·	–	·	·
O=C(/C=C/c1ccccc1)c1c(O)n(CCc2ccccc2)c(=O)[nH]c1=O	–	–	–	–	–	–
Cc1cccc(NC(=O)CSc2ccc(-c3ccco3)nn2)c1	–	28µM	–	?	–	–
CCN(CCCNS(=O)(=O)c1ccc2c(c1)oc(=O)n2C)c1cccc(C)c1	?	14.1µM	–	–	15.8µM	–
Cn1cccc1/C=C1\C(=O)NC(=O)N(CCC2=CCCCC2)C1=O	–	–	–	–	–	–
SMILES	HP1b binding inh	G9a inh	BAZ2B inh	Sfp PPTase inh	JMJD2A Tudor inh	L3MBTL1 inh
COc1ccc2c(c1)CCC1C2CC[C@@]2(C)C1CC[C@@H]2NCCCCCCN1C(=O)C=CC1=O (some centres undefined)	·	2.5µM	·	·	·	·
CN1CC[C@@]2(C)c3cc(O)ccc3N(C)C12 (some centres undefined)	·	9.5µM	·	·	·	·
CN1CC[C@@]2(CCCN(C(=O)c3ccncc3)C2)C1	·	–[12.7 µM]	·	–	·	·
Nc1c(C(=O)NCc2ccco2)c2nc3ccccc3nc2n1CCN1CCOCC1	–	50µM	–	?	–	·
COc1ccccc1CCNCc1cc2c(cc1[N+](=O)[O-])OCO2	–	25µM	50µM	–	3.5µM	–
Oc1c(Cl)c(Cl)c(Cl)c(Cl)c1Cl	–	·	·	–	56µM	·
